The list is not random: actives were taken first. Their share in the collection is about 9.4%.
SMN2 splice up: increases expression of the SMN2 splice variant; 2.8% of 210,000 active; HEK293 SMN2-luciferase splicing reporter, luminescence, 30-36 h; Potency, µM (doses to about 46.1 µM), inactives show at the highest dose activity change, positive = activation, actives largely listed as activators; further: % of control where 0% means no effect; nearly all actives have a fitted effect of over 55% in size
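HEK293 cells carry an SMN2 […]–luciferase reporter in which exon 7 inclusion puts luciferase in frame. Cells were plated 10-12 h before compound addition, then incubated 30-36 h at 37C. ONE-Glo luminescence was read; sodium butyrate at 4.5 mM final served as control.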
ELG1 genotox: inducers of genotoxicity in HEK293T ELG1-luciferase cells; HEK293T ELG1-luciferase reporter, luminescence, 16 h; Potency, µM (doses to about 46 µM), for inactives: at the highest dose activity change, positive = activation, hits mostly activators; 1.3% of 330,000 active; further: % of control where 0% means no effect; nearly all actives have a fitted effect of over 60% in size
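Screening used a luciferase reporter fused to human ELG1 in HEK293T cells. Luminescence was read on a CCD plate imager after 16 hr exposure and 30 min ONE-Glo incubation.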
Rab9 prom act: activators of Rab9 promoter; Huh7 Rab9 promoter-luciferase reporter, luminescence, 24 h; Potency, µM (doses to about 9.22 µM), without a hit: top-dose activation, negative = inhibition, most hits filed as activators; 2.8% of 320,000 active; AID 485297; further: % of control where 0% means no effect; nearly all actives have a fitted effect of over 60% in size
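Luminescence from Amplite-detected luciferase (10 minutes, ambient) reports Rab9 promoter activation. Before that, stable Rab9-luciferase Huh7 cells (1500/well, reduced-serum OP-MEM I plus 10% FBS) were exposed to compound for 24 hours at 37C.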
FLuc modulator: inhibits or activates purified firefly luciferase, miR-21 counter-screen. P08659. purified FLuc, Km substrates, luminescence inhibition. Potency, µM (highest dose often 57.5 µM), inactives show at the top dose activity change, negative = inhibition, hits mostly inhibitors. 6.9% of 360,000 active;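 further: plate controls were vehicle for no effect and reference inhibitor for full effect; nearly all actives have a fitted effect of over 55% in size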
Target sequence (P08659 whole entry, looked up): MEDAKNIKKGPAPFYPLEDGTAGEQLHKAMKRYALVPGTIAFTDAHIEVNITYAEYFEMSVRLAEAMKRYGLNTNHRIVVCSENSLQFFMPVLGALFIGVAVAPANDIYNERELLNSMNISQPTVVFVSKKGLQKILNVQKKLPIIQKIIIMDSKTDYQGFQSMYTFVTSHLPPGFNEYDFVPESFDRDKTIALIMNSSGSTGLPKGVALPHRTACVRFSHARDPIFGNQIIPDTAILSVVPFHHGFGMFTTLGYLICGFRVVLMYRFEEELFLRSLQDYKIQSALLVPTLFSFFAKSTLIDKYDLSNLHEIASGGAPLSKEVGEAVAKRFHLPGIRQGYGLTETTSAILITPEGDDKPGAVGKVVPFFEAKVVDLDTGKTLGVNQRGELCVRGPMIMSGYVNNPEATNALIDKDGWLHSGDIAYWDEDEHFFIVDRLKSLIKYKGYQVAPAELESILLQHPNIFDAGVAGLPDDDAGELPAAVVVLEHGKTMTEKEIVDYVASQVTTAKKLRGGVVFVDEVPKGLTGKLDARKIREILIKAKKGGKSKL
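Purified P. pyralis luciferase (10nM final) with 10uM D-luciferin and 10uM ATP (Km levels) in 50mM Tris acetate pH 7.5, 10mM Mg acetate, 0.01% Tween-20, 0.05% BSA; qHTS 6-point titration, ~60 µM downward; luminescence read.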
ELG1 repair inh: blocks ELG1-dependent DNA repair in HEK293T cells; HEK293T ELG1-luciferase reporter, luminescence, 16 h; DNA damage induced by 5-fluorouridine; 2.3% of 330,000 active; Potency, µM (series often up to 46.1 µM), for inactives: top-dose activity change, negative = inhibition, hits mostly inhibitors; further: on the % scale 0 is the no-effect control and ±100 the full control effect; nearly all actives have a fitted effect of over 55% in size
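In this reporter screen, reduction of luminescence relative to DMSO vehicle indicated activity. Compounds and 5-fluorouridine were added together to 2,000 cells per well, incubated for 16 hr at 37 °C, then developed with ONE-Glo.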
NPC1 prom act: NPC1 promoter activation. AID 485313. 2.4% of 320,000 active. Potency, µM (titrated, usually from 9.22 µM), inactives show top-dose activation, most hits filed as activators. Huh7 NPC1 promoter luciferase reporter, 24 h; further: % of control where 0% means no effect; nearly all actives have a fitted effect of over 60% in size
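Readout is luciferase luminescence, reflecting NPC1 promoter activation in stably transfected Huh7 cells after 24 h compound exposure at 37 °C in reduced-serum medium with 10% FBS.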
Starred values were filed as active, the others as inactive; ? = inconclusive; . = no result given; [ ] = another dose, or the depositor's remark. The call rests on the fitted dose curve; in most records, active means well fitted curve in the direction sought with a large enough effect; inconclusive means small, poorly fitted or top-dose-only effect, or another doubt; inactive means no such curve, though single readings can be large; an effect the other way counts as inactive or inconclusive. Potency means the concentration at half of the fitted maximal effect.

SMILES | SMN2 splice up | ELG1 genotox | Rab9 prom act | FLuc modulator | ELG1 repair inh | NPC1 prom act
CCCOC1(C(F)(F)F)NC(=O)N(c2ccc(Cl)cc2)C1=O (centres undefined) | -15.7% | . | . | -9.0% | . | .
COc1cccc(/C=N/NC(=O)c2ccoc2C)c1O | . | 20.6µM* | -1.5% | 8.49µM* | ? | 8.3%
Cc1ccnc(NC(=O)CC(NC(=O)c2ccccc2Cl)c2ccccc2)c1 (centres undefined) | . | 20.6µM* | -2.1% | 10.7µM* | ? | -0.4%
Cn1c(SCc2ccccc2F)nnc1-c1ccccn1 | 11.2µM* | ? | 2.24µM* | ? | ? | 3.98µM*
O=C(Nc1nccs1)c1ccc(N2C(=O)C3CCCCC3C2=O)cc1 (centres undefined) | 23.3% | ? | 15.6% | 21.3µM* | ? | 10.7%
CCOC(=O)N1CCN(Cc2nc(N)nc(Nc3ccc(Oc4ccccc4)cc3)n2)CC1 | . | -17.2% | -11.5% | -11.8% | 11.6µM* | -2.5%
CN=C(N)/N=C(\N)Nc1cc2ccccc2c2ccccc12 | 6.1%[9.22 µM] | . | . | . | . | .
COc1ccc2c(c1)c1c(c(=O)n(Cc3ccccc3)c(=O)n1CC(=O)Nc1ccc(C)cc1C)n2C | . | . | . | -0.4% | . | .
CC(=O)c1c(C)[nH]c(C(=O)Nc2nc(-c3ccc(-c4ccccc4)cc3)cs2)c1C | -98.1% | -17.9% | -1.6% | ? | 20.6µM* | -1.9%
CCc1ccc(-n2nc(CO)c(C(=O)NCCc3ccccc3)n2)cc1 | 4.1% | . | . | -0.4% | . | .
COC(=O)CC1C(=O)NCCN1C(=O)CSc1nnc(Nc2ccc(C)cc2)s1 (centres undefined) | 4.9% | 7.2% | 2.0% | 16.9µM* | 6.2% | 0.5%
O=C(Nc1ccc2c(c1)OCCO2)c1ccccc1 | . | 3.66µM* | 0.794µM* | 3.38µM* | ? | 0.447µM*
N/C(=N\OC(=O)c1ccc(Cl)cc1Cl)c1ccc(Cl)cc1 | 22.4% | ? | 1.58µM* | 0.536µM* | ? | 1.41µM*
O=C(O)CNc1ccccc1C(=O)O | . | 0.1% | 0.3% | -0.7% | 20.6µM* | -1.8%
CCOCCn1c(CC)nc2ccccc21 | . | 1.5% | -1.7% | -4.0% | -15.3% | -4.4%
COc1ccc2nc3c(cc2c1)c(NC(=O)c1cccs1)nn3CC(C)C | 13.4% | -1.4% | 19.1% | 7.57µM* | ? | -2.8%
O=C(Nc1nnc(SCC(=O)N2CCCCC2)s1)c1ccccc1F | . | 10.3% | 16.7% | 23.9µM* | ? | 12.1%
Cn1c(=O)[nH]c(=O)c2c1nc(N1CCCCCC1)n2CCCSc1nc2ccccc2o1 | . | -4.4% | -1.4% | -0.5% | 23.1µM* | 1.1%
CCCc1cc(=O)n2[nH]c(-c3ccc(C)cc3)cc2n1 | 12.6µM* | ? | 3.98µM* | 9.53µM* | ? | 3.98µM*
COC(=O)[C@@H]1CC[C@H](C)[C@@H](c2ccc(C)cc2)N1C(=O)c1ccc(/C=N/OC[C@@H](O)COCc2ccco2)cc1 | -25.5% | -7.2% | -4.6% | 2.5% | ? | 1.6%
Nc1nnc(-c2ccccc2[N+](=O)[O-])o1 | -0.9% | 1.8% | -4.8% | -7.6% | 21.8% | -1.2%
COc1cc(SC)ccc1C(=O)NCCOc1c(C)cc(C)cc1C | . | -2.6% | -15.1% | 3.3% | -14.3% | 0.6%
O=C(N/N=C/c1ccc[nH]1)c1ccc([N+](=O)[O-])cc1 | -10.1%[1.84 µM] | 2.4% | -7.6% | 15.1µM* | ? | -1.7%
CC(NC(=O)c1ccco1)C(=O)N1CCN(c2cccc(C(F)(F)F)c2)CC1 (centres undefined) | . | -7.2% | -1.1% | -2.9% | -10.2% | 0.6%
O=C(Nc1ccc2c(c1)OCCO2)c1ccc(Br)s1 | 1.12µM* | 1.46µM* | 1.58µM* | 0.675µM* | ? | 3.55µM*
SMILES | SMN2 splice up | ELG1 genotox | Rab9 prom act | FLuc modulator | ELG1 repair inh | NPC1 prom act
O=C(Nc1ccc(S(=O)(=O)N2CCCCCC2)cc1)c1[nH]ncc1[N+](=O)[O-] | . | ? | ? | 16.9µM* | ? | ?
CCCc1cc(C(=O)N/N=C/c2cccn2C)cs1 | . | 18.3µM* | ? | 16.9µM* | ? | ?
Cc1ccc(C(=O)Nc2cccc(O)c2)cc1S(=O)(=O)N1CCCCCC1 | -5.0% | 6.1% | ? | 15.1µM* | ? | 29.3%
CSc1cccc(NC(=O)/C=C/c2ccccc2)c1 | ? | 12.6% | 2.24µM* | 4.78µM* | ? | 3.16µM*
Cc1ccc(C2=N/C(=C/N3CCOCC3)C(=O)O2)cc1 | 11.2µM* | 16.4µM* | 3.55µM* | 12µM* | ? | ?
Cc1cc(C=C2C(=O)c3ccccc3C2=O)c(C)n1-c1ccccc1 | -70.9% | ? | 3.6% | 0.12µM* | ? | 8.1%
COCC(C)NC(=O)c1ccc2nc(-c3ccccc3)c(-c3ccccc3)nc2c1 (centres undefined) | . | -4.9% | 7.1% | -2.9% | ? | -3.4%
Cc1cc(C)c2c(N)c(C(=O)c3ccccc3)oc2n1 | -7.3% | . | . | 23.9µM* | . | .
CC1=CC2=NC(=O)/C(=C\c3cc(C)n(-c4ccc(F)cc4)c3C)C(=N)N2O1 | -9.1% | 2.6% | -2.6% | 2.9% | 8.0% | -2.2%
COC(=O)c1sc(C(C)(C)C)cc1CS(=O)(=O)c1ccccn1 | . | -0.3% | -3.5% | 1.6% | 16.4µM* | 12.5%
Cc1ccnc(NC(=O)c2ccc(Cl)c(S(=O)(=O)N3CCCCC3)c2)c1 | . | -1.7% | 12.6% | . | 3.4% | 3.8%
CCOC(=O)CSc1nnc(-c2ccc(OC)cc2OC)o1 | 7.1% | 2.9% | 1.9% | 9.53µM* | 10.6% | -0.5%
COc1ccc(-c2nn(-c3ccccc3)cc2C(=O)Nc2ccc(C(=O)O)cc2)cc1OC | . | 16.0% | 15.7% | 4.26µM* | ? | 17.9%
CCC(=O)Nc1ccc(NC(=O)c2cc3ccccc3o2)c(OC)c1 | . | ? | 3.98µM* | ? | ? | 2.51µM*
O=C(/C(=C/O)N=Nc1ccccc1Cl)c1ccccc1 | -26.9% | -4.4% | -3.5% | 21.3µM* | ? | 0.7%
O=C(NC1=NCCS1)c1sc2cc(F)ccc2c1Cl | 7.08µM* | ? | 2.24µM* | 2.39µM* | ? | 5.01µM*
NS(=O)(=O)c1ccc(NC(=O)c2ccc3c(c2)OCO3)cc1 | . | 3.8% | 12.2% | -17.6% | 19.5% | 14.9%
CCOc1ccc(C2c3c(oc4cc(C)c(C)cc4c3=O)C(=O)N2c2ccccn2)cc1 (centres undefined) | -1.0% | . | . | 1.1% | . | .

Screens: PubChem BioAssay, National Center for Advancing Translational Sciences (NCATS)
